# Results published in PubChem BioAssay (Tox21).
# Several values for one entry are separate records, joined by “and”; a condition that tells them apart may be missing. Identical values can stand only once. Results filed as inconclusive are left out. Where a call stands in place of a potency, no number is given. The source holds several records for some structures; these can differ, active in one and inactive in another. Activity calls are given as the source filed them. Calls follow the shape of the dose curve; as a rule, active = well fitted activation curve with a large enough effect in the repeat runs; inconclusive = weak or mixed curves; inactive = no such curve, though single readings can be large or run the other way.
# Target: Nuclear receptor subfamily 1 group I member 2 (Homo sapiens) (UniProt O75469)
# Assay: Human pregnane X receptor (PXR) small molecule agonists, qHTS assay (AID 1346982); also: nearly all actives have a fitted effect of over 35% in size
# Settings: PXR-Luc HepG2, CYP3A4 luciferase reporter, 24 h; series mostly up to 92.4 µM; activation: at the top concentration
# Excerpt: National Center for Advancing Translational Sciences [NCATS]
# NIH Chemical Genomics Center [NCGC]
# U.S. Environmental Protection Agency [EPA]
# National Institutes of Environmental Health Sciences [NIEHS]
# National Toxicology Program [NTP]
# The human pregnane X receptor (hPXR) regulates the expression of several drug metabolizing enzymes and induction of these proteins is a major mechanism for developing drug resistance in cancer. One such key enzyme catalyzing the drug metabolism is cytochrome P450 3A4 (CYP3A4). Changes in CYP3A4 expression affect drug metabolism, thereby reducing the therapeutic efficacy and altering toxicological response to a drug and which finally causes adverse drug interaction. To screen Tox21 libraries for compounds that activate hPXR-mediated CYP3A4 gene expression, PXR-Luc HepG2 cells were used.
# PXR-Luc HepG2 cells were dispensed at 2,000 per well in 5uL of assay medium containing 5% charcoal-stripped FBS into white solid bottom 1536-well plates (Corning Life Sciences, Corning, NY) using a Multidrop Combi (Thermo Scientific, Waltham, MA) dispenser. The assay plates were incubated at 37 C and 5% CO2 for 5hr, and then 23nL of compounds dissolved in DMSO and positive control were transferred using a Pintool station (Wako, San Diego, CA). The assay plates were incubated at 37C and 5% CO2 for 24hr. For luciferase read, 4uL of ONE-Glo reagent (Promega Corporation, Madison, WI) was added to each well of the assay plates using Flying Reagent Dispenser (FRD, Aurora Discovery, San Diego, CA) and incubated the assay plates at room temperature for 30min. The luminescence signal was quantified using a ViewLux plate reader (Perkin Elmer, Shelton, CT).
# Potency is read from the fitted curve at half-maximal effect.
# Chain of Nuclear receptor subfamily 1 group I member 2 (Homo sapiens) (O75469 whole entry, looked up): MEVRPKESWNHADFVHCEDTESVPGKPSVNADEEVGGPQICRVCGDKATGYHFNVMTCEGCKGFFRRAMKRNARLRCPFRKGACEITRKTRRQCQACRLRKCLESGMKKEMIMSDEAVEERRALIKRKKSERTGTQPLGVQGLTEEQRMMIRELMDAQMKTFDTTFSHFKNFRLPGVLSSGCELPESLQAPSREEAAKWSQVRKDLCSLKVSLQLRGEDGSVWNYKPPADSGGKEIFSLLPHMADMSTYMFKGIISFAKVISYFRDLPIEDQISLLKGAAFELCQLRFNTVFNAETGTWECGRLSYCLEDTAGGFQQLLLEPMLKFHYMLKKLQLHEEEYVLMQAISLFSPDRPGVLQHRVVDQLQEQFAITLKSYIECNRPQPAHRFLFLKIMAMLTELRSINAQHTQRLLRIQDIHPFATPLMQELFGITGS
SMILES,Potency,activation
COc1ccc(OC)cc1,inactive,–
CCO[Si](CCCN)(OCC)OCC,–,4.73% (inactive)
CC1(C)CC(N)CC(C)(CN)C1 (stereo not given),49.3 µM (active) and 24.3 µM (active),–
N#Cc1ccccc1,inactive,–
CC(=O)OCc1ccco1,60.8 µM (active) and inactive,–
CC(C)OC(=O)COc1ccc(Cl)cc1Cl,inactive,–
CN(C)c1ccc(O)c2c1C[C@H]1C[C@H]3[C@H](N(C)C)C(=O)C(C(N)=O)=C(O)[C@@]3(O)C(=O)C1=C2O,inactive,–
COc1ccc(N)c(C)c1,inactive,–
C=C(C)[C@H]1CC=C(C)C(=O)C1,inactive,–
CCCCCCCCCCCCCCCC(=O)OC(C)C,inactive,–
CC(C)=CCl,inactive,–
CCCCCCCCCCCC(=O)OC,inactive,–
CCNc1cccc(C)c1,inactive,–
COCCCN,inactive,–
CCOCCOCCOCCO,inactive,–
NCCCCCCN,inactive,–
CC(C)CCCCCCCOC(=O)CCCCC(=O)OCCCCCCCC(C)C,50.4 µM (active) and inactive,–
Cc1ccc(C(C)C)c(O)c1,inactive,–
CCNc1ccccc1,inactive,–
O=c1[nH]cnc2[nH]ncc12,inactive,–

SMILES,Potency,activation
CCOCC(=O)O,inactive,–
CC(C)CC(=O)CC(C)CC(C)C (stereo not given),inactive,–
CCCCCCC=O,inactive,–
CCc1ccccc1CC,inactive,–
CCCCCCCCCCCCCCCCO,inactive,–
O=C1c2ccccc2CCc2ccccc21,55.6 µM (active) and inactive,–
CCCCOC(=O)c1ccc(N)cc1,53.8 µM (active) and 23.7 µM (active),–
Cc1ccc2ncccc2c1,inactive,–
N[C@H](Cc1c[nH]c2ccccc12)C(=O)O,inactive,–
C[C@]12CC[C@@H]3c4ccc(O)cc4CC[C@H]3[C@@H]1C[C@@H](O)[C@@H]2O,inactive,–
CCOC(=O)n1ccn(C)c1=S,inactive,–
CC(=O)CCC=C(C)C,inactive,–
CC1(C)S[C@@H]2[C@H](NC(=O)COc3ccccc3)C(=O)N2[C@H]1C(=O)O,inactive,–
COC(=O)c1cccnc1,inactive,–
CNC(=O)Oc1ccc2c(c1)[C@]1(C)CCN(C)[C@@H]1N2C,–,-1.52% [at 42.5 µM] (inactive)
COCCOC(=O)c1ccccc1C(=O)OCCOC,inactive,–
CC1(C)OC[C@@H]2O[C@@]3(C(=O)O)OC(C)(C)O[C@H]3[C@@H]2O1,inactive,–
CCCCCCCCCCO,inactive,–
CC(C)(C)c1cc(Cc2cc(C(C)(C)C)c(O)c(C(C)(C)C)c2)cc(C(C)(C)C)c1O,inactive,–
CCCCCCCO,inactive,–
